These results are taken from PubChem BioAssay (NCI).

The subject of this assay is HL-60(TB) leukemia. Put plainly: NCI-60 one-dose screen, 48 h (100 = growth as untreated, 0 = no growth, -100 = all killed). To be noted: 10 µM unless noted.

SMILES strings stand for the structures. About 83,000 compounds went through this panel and 20% of them were active in at least one assay; those are over-represented in the sample as a whole.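 Negative percent growth values reflect cell death: -40 means 40% of the cells present at the start died, and -100 means all died.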 A number with no mark means an inactive call. Activity calls are given as the source filed them. Rule for the calls: active = growth percent below 10; inactive = the rest.

Take `CCCOC(=O)Nc1nc2ccc(SCC(C)C)cc2s1`: the growth was 15.9%.
With `Clc1ccc2c(c1)NC1(CCSc3ccccc31)n1nccc1-2` (centres undefined) the figure was 97.4%; with `C=C1C(=O)O[C@H]2[C@H]1CC/C(COC(=O)CCCc1c[nH]c3ccccc13)=C\CC[C@@]1(C)O[C@@H]21`, 2.97% (active); with `N[C@H](CS)C(=O)O`, 109%.
With `Nc1nc(Nc2ccccc2SSc2ccccc2Nc2nc(N)nc(-c3ccc(I)cc3)n2)nc(-c2ccc(I)cc2)n1` the figure was 83.1%.
With `COc1ccc(-c2cc(=O)oc3c4c(ccc23)OCN(Cc2ccc(F)cc2)C4)cc1` the figure was 47.9%; with `Cn1cc(-c2csc(-c3cn(CCCN4CCCCC4)c4ccccc34)n2)c2cccnc21`, -65.2% (active); with `O=NN(C(=O)NC1CCC(C(=O)O)CC1)C1CCC(C(=O)O)CC1` (centres undefined), 112%.
On to `COc1ccc2c(c1)c(-c1nc(-c3ccc4ccccc4c3)cs1)cn2C`, for which the growth is 85.7%.
On to `Cc1ccc(C)n1-c1ccsc1C(=O)NNC(=O)C(Cl)Cl`, for which the growth is 106%.
With `COc1ccc(C(=O)/C=C/c2ccc(Cl)cc2)cc1S(=O)(=O)Nc1c(N)nc(SC)[nH]c1=O` the figure was 36.8%; with `CCC(=O)OCc1cccc(OC)c1`, 53.7%.
As for `Nc1ccc2c3c(cccc13)-c1ccccc1-2`, the figure is 4.53% (active).
Regarding `CC(O)CN(CC(C)O)N(CC(C)O)CC(C)O` (centres undefined), the growth was 102%.
As for `Nc1c(C(=O)Nc2cccc3ncccc23)sc2nc3c(cc12)CN(Cc1ccccc1)CC3`, the figure is 48.6%; as for `Cc1cccc(Cl)c1NC(=O)c1cnc(Nc2cc(N3CCOCC3)cc(S(C)(=O)=O)c2)s1`, 110%; as for `CC1CN(CCCOC(=O)Nc2ccc(Cl)cc2)CCN1C(C)(C)C` (centres undefined), 96.1%.
As to `CCCN1CCN(c2ccc3nc(-c4ccc5nc(-c6ccc(OCC)cc6)[nH]c5c4)[nH]c3c2)CC1`, the growth was 16.9%.
For the compound `C#CCOC(=O)/C=C/c1cn(-c2ccccc2)nc1-c1ccc(OC)cc1`, the growth was 110%.
For `O=C(c1ccc(OCCN2CCCCC2)cc1)c1c(-c2ccc(O)cc2)sc2cc(O)ccc12`, the growth is 76.8%.
With `N#C/C(=C\c1cn(Cc2ccccc2)c2ccccc12)C(=O)Nc1ncc(Cc2ccccc2Cl)s1` the figure was 93.1%; with `Cc1ccc(S(=O)(=O)Oc2ccc3sc4cccc(NCCN(C)C)c4c(=O)c3c2)cc1`, -64% (active).
`O=C(N/N=C/c1ccc(Cl)cc1)c1ccc(C(F)(F)F)nc1Nc1cccc(C(F)(F)F)c1`: the growth was -37.2% (active).
Take `O=C1C(Cl)=C(NCCN2CCOCC2)C(=O)c2ncccc21`: the growth is -45.5% (active).
`CCCCNc1ccc(Nc2ccccc2)cc1`: the growth is 16.5%.
Turning to `O=C(COc1cccc(/C=C2\CSc3ccccc3C2=O)c1)Nc1nccs1`, the growth is -76.3% (active).
With `NC(=O)c1c(NC(=O)c2ccccn2)sc2c1CCC(=O)C2` the figure was -0.0087% (active).
Consider `COc1cnc2c(c1)C(=O)c1c-2n(CCCn2ccnc2)c(=O)c2cc(F)ccc12`, for which the growth is -44.5% (active).
As to `CCN(CC)CCNc1nc2ccccc2c2c(=O)c3cc(Cl)ccc3sc12`, the growth is 78.1%.
Turning to `CN(C)CCCn1c2c(c3ccc(N4CCNCC4)cc3c1=O)C(=O)c1ccccc1-2`, the growth was 8.73% (active).
As for `COc1cc(C2CC(c3ccccc3)=NN2C(C)=O)cc(OC)c1OC` (centres undefined), the figure is 14.2%.
For the compound `COc1cc(-c2nn(-c3cccc(NC(=O)Nc4ccc(Cl)c(C(F)(F)F)c4)c3)cc2-c2ccncc2)ccc1Cl`, the growth was -19.8% (active).
With `CC(=O)OC[C@]12CC[C@@H](c3cn(Cc4ccc(Cn5cc([C@@H]6CC[C@]7(COC(C)=O)CC[C@]8(C)[C@H](CC[C@@H]9[C@@]%10(C)CC[C@H](OC(C)=O)C(C)(C)[C@@H]%10CC[C@]98C)[C@@H]67)nn5)cc4)nn3)[C@@H]1[C@H]1CC[C@@H]3[C@@]4(C)CC[C@H](OC(C)=O)C(C)(C)[C@@H]4CC[C@@]3(C)[C@]1(C)CC2` the figure was 90.5%.
Consider `C=C(C)[C@@H]1CC[C@]2(C(=O)O)CC[C@]3(C)[C@H](CC[C@@H]4[C@@]5(C)C[C@@H](CC#Cc6ccccc6C)C(=O)C(C)(C)[C@@H]5CC[C@]43C)[C@@H]12`, for which the growth was -14.7% (active).
As for `Oc1[nH]c2cc(Cl)ccc2c1/C=c1/ccc2c(c1)N=C(c1cc(F)cc(F)c1)N=2`, the figure is -9.98% (active); as for `S=C(SSC(=S)N1CCOCC1)N1CCOCC1`, 98%; as for `NNC(=O)Cc1ccccc1`, 73.1%.
For the compound `CC(C)C[C@H](NC(=O)[C@H](Cc1ccccc1)n1ccc(N2CCCCC2)cc1=O)B(O)O`, the growth is 1.9% (active).
For the compound `C[C@@H]1CC2C3CCC4=CC(=O)C=C[C@]4(C)[C@@]3(Cl)[C@@H](O)C[C@]2(C)[C@@]1(OC(=O)c1ccco1)C(=O)CCl` (some centres undefined), the growth is 78.2%.
